# Screening results from PubChem.
# An excerpt weighted towards active compounds, which were near 11% of everything screened.
# 3T3 cytotox: kills NIH 3T3 cells | NIH 3T3 viability, CellTiter-Glo ATP luminescence, 48-72 h | Potency, µM (titrated, usually from 96.7 µM), for the others: at the top dose activity change, negative = cytotoxicity, actives largely listed as inhibitors | 94,000 tested, 4.3% active | AID 1345082; note: % is set by controls: 0 for no effect and ±100 for the full control effect; nearly all actives have a fitted effect of over 55% in size
#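 ATP-dependent luminescence (CellTiter-Glo) served as the viability signal for NIH 3T3 cells treated with compound for 48 or 72 hr at 37 °C.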
# Luciferase inh: inhibitors of firefly (Photinus pyralis) luciferase | purified P. pyralis luciferase, luminescence, biochemical | 76,000 tested, 2.5% active | P08659 | Potency, µM (highest dose often 115 µM), usual class: inhibitors | AID 1347043; note: % is set by controls: 0 for no effect and ±100 for the full control effect; nearly all actives have a fitted effect of over 65% in size
#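 Luminescence read by CCD imager after adding enzyme (10nM final) to wells holding compound, titrated in qHTS. Substrates 10uM each D-luciferin and ATP; buffer 50mM Tris acetate pH 7.5, 10mM Mg acetate, Tween-20, BSA.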
# hNpr1 antagonist: human Npr1 receptor antagonism; P16066; Potency, µM (series often up to 46.3 µM), without a hit: top-dose activity change, negative = inhibition, usual class: inhibitors; HEK293 hNpr1 GloSensor cGMP, ANP-stimulated luminescence; AID 1347048; 76,000 tested, 1.6% active; calls by dose curve; note: % is set by controls: 0 for no effect and ±100 for the full control effect; nearly all actives have a fitted effect of over 60% in size
#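 HEK293 cells stably expressing human Npr1 and cGMP GloSensor pGS-40F, loaded 2 h with 2% GloSensor reagent, given compound 30 min at room temperature. Luminescence read before and 20 min after 0.1 nM hNppA.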
# HEK cytotox: kills HEK 293 cells; HEK 293 viability, ATP luminescence (CellTiter-Glo), 48-72 h; Potency, µM (top dose mostly 115 µM), for the others: at the highest dose activity change, negative = cytotoxicity, most hits filed as inhibitors; 94,000 tested, 6.6% active; AID 1345083; note: % is set by controls: 0 for no effect and ±100 for the full control effect; nearly all actives have a fitted effect of over 60% in size
#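 250 HEK 293 cells/well; compound by pintool; incubated 48 or 72 hr at 37 degree Celsius; CellTiter-Glo added, 10 min RT, luminescence imaged.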
# Npr1 antag conf: hNpr1 antagonism, confirmation assay | HEK293 hNpr1 cGMP GloSensor luminescence, ANP-stimulated | shares compounds with hNpr1 antagonist | AID 1347044 | Potency, µM (titrated, usually from 57.6 µM), without a hit: at the highest dose activity change, negative = inhibition, hits mostly inhibitors | 1,400 tested, 76% active; calls by dose curve; note: nearly all actives have a fitted effect of over 70% in size
# Npr2 selectivity: antagonizes human Npr2, subtype selectivity check | shares compounds with hNpr1 antagonist | HEK293 hNpr2 GloSensor cGMP luminescence, CNP-stimulated | Potency, µM (highest dose often 57.6 µM), for the others: at the highest dose activity change, negative = inhibition, hits mostly inhibitors | 1,400 tested, 67% active; calls by dose curve; note: nearly all actives have a fitted effect of over 70% in size
# FLuc counter: inhibits firefly luciferase, false Npr1 antagonist flag | Potency, µM (top dose mostly 57.6 µM), inactives show top-dose activity change, negative = inhibition, hits mostly inhibitors | shares compounds with hNpr1 antagonist | purified FLuc enzyme, luminescence, Km substrate | 1,400 tested, 0.7% active; note: 0% is about no effect
# GloSensor ctrl: control cell line activity, Npr1 antagonist counter-screen | shares compounds with hNpr1 antagonist | HEK293 GloSensor cGMP, SNP-stimulated, luminescence | Potency, µM (doses to about 57.6 µM), for inactives: top-dose activity change, negative = inhibition, usual class: inhibitors | 1,400 tested, 69% active | AID 1347051; calls by dose curve; note: % is set by controls: 0 for no effect and ±100 for the full control effect; nearly all actives have a fitted effect of over 70% in size
# Starred values were filed as active, the others as inactive; i = inactive; ? = inconclusive; · = no result given; [ ] = another dose, or the depositor's remark. Unless noted, calls come from the whole dose curve; as a rule, active = well fitted curve in the direction sought with a large enough effect; inconclusive = small, poorly fitted or top-dose-only effect, or another doubt; inactive = no such curve, though single readings can be large; an effect the other way counts as inactive or inconclusive. Potency is the fitted concentration of half-maximal effect.
SMILES,3T3 cytotox,Luciferase inh,hNpr1 antagonist,HEK cytotox,Npr1 antag conf,Npr2 selectivity,FLuc counter,GloSensor ctrl
COCCCNc1cc(-c2ccc(Cl)cc2)nc2c(C)noc12,?,?,-1%[70.6 µM],?,·,·,·,·
COc1ccc(C(=O)N2CCC(Cc3nc(-c4ccc(F)cc4)no3)CC2)c(C)c1,?,i,1.4µM*,?,1.5µM*,2.2µM*,0%,1.7µM*
Cc1nn2c(c1-c1ccccc1-c1ccccc1)N(CCC(C)C)CCC2,8.9µM*,i,1.6µM*,7.9µM*,0.99µM*,1.6µM*,-14%[86.2 µM],0.79µM*
Cc1nn2c(c1-c1ccccc1OCc1ccccc1)N(C(=O)COc1ccccc1)CCC2,11µM*,i,?,40µM*,17µM*,12µM*,-1%,-21%
COc1ccc(C(=O)Nc2ccc(-c3noc([C@@H]4CCCN4CCCc4ccccc4)n3)cn2)cc1,?,i,13µM*,16µM*,17µM*,19µM*,-24%,14µM*
CCSc1ncc(CN2CCN(c3ccc4nccn4n3)CC2)cn1,-33%,i,-4%,?,·,·,·,·
CCC(C)NC(=O)N1CC(Oc2ccc(-c3nc(-c4ccccc4)no3)cc2)C1 (stereo not drawn),?,i,1.3µM*,-47%,1.9µM*,3.1µM*,-15%,2.2µM*
COc1ccc(C(=O)N2CCN(C(=O)c3nnn4c3COC(c3ccc(F)cc3)C4)CC2)cc1 (stereo not drawn),?,i,-16%,?,·,·,·,·
CCOC(=O)c1cn(C2CN(S(=O)(=O)c3cccc(Br)c3)C2)nn1,-6%,i,2%,?,·,·,·,·
COc1ccc2cc(C3CN(Cc4cc5n(n4)CCNC5)CCO3)ccc2c1 (stereo not drawn),?,i,-21%,?,·,·,·,·
COc1cccc(CN2C(=O)OC3(CCN(Cc4cccc(C)c4)CC3)C2(C)c2cccnc2)c1 (stereo not drawn),?,i,-5%,?,·,·,·,·
O=C(c1ccc(F)cc1)N1C[C@@H](CO)[C@H](c2nc(C3CC3)no2)C1,-7%,i,1%,-3%,·,·,·,·
O=C(CC1CCCCC1)N1CCC(Cc2nc(-c3ccccc3)no2)CC1,?,i,10µM*,?,14µM*,15µM*,0%,9.7µM*
Fc1ccc2c(c1)nc1n2[C@@H](CNCc2cnc3ccccc3c2)COC1,-26%[138 µM],i,35µM*,?,40µM*,?,-3%[86.2 µM],40µM*
O=C1CCN(Cc2cccnc2)CCCC(C(=O)Nc2ccccc2)CCN1 (stereo not drawn),-11%,i,5%,-1%,·,·,·,·
C#CCNC(=O)[C@@H]1Cc2cn(CC#CC)c3cccc(c23)[C@H](CC(C)C)N1,?,i,-2%[70.6 µM],?,·,·,·,·
Cc1nn2c(c1-c1ccccc1-c1ccccc1)N(Cc1ccccc1)CCC2,13µM*,i,14µM*,?,6.3µM*,8.9µM*,-8%[86.2 µM],4µM*
